Measured values as given in PubChem BioAssay (NCATS).
Some of the results follow. Inconclusive results are not listed. Values without a mark were called inactive. Active and inactive are the calls of the source. Calls follow the shape of the dose curve; as a rule, active = well fitted inhibition curve with a large enough effect; inconclusive = small, poorly fitted or top-dose-only effect; inactive = no such curve, though single readings can be large or run the other way.

What follows are molecules tested against ATPase family AAA domain-containing protein 5 (Homo sapiens) (UniProt Q96QE3) (assay: HTS assay for small molecules that inhibit ELG1-dependent DNA repair in human embryonic kidney (HEK293T) cells expressing luciferase-tagged ELG1: Hit Confirmation (AID 624248; also: nearly all actives have a fitted effect of over 55% in size)). Settings: HEK293T ELG1-luciferase levels, luminescence, cells co-treated with 5-fluorouridine; series mostly up to 46.1 µM; activity change, negative = inhibition: at the top concentration.
Chain of ATPase family AAA domain-containing protein 5 (Homo sapiens) (Q96QE3 whole entry, looked up, the tested form may be a part): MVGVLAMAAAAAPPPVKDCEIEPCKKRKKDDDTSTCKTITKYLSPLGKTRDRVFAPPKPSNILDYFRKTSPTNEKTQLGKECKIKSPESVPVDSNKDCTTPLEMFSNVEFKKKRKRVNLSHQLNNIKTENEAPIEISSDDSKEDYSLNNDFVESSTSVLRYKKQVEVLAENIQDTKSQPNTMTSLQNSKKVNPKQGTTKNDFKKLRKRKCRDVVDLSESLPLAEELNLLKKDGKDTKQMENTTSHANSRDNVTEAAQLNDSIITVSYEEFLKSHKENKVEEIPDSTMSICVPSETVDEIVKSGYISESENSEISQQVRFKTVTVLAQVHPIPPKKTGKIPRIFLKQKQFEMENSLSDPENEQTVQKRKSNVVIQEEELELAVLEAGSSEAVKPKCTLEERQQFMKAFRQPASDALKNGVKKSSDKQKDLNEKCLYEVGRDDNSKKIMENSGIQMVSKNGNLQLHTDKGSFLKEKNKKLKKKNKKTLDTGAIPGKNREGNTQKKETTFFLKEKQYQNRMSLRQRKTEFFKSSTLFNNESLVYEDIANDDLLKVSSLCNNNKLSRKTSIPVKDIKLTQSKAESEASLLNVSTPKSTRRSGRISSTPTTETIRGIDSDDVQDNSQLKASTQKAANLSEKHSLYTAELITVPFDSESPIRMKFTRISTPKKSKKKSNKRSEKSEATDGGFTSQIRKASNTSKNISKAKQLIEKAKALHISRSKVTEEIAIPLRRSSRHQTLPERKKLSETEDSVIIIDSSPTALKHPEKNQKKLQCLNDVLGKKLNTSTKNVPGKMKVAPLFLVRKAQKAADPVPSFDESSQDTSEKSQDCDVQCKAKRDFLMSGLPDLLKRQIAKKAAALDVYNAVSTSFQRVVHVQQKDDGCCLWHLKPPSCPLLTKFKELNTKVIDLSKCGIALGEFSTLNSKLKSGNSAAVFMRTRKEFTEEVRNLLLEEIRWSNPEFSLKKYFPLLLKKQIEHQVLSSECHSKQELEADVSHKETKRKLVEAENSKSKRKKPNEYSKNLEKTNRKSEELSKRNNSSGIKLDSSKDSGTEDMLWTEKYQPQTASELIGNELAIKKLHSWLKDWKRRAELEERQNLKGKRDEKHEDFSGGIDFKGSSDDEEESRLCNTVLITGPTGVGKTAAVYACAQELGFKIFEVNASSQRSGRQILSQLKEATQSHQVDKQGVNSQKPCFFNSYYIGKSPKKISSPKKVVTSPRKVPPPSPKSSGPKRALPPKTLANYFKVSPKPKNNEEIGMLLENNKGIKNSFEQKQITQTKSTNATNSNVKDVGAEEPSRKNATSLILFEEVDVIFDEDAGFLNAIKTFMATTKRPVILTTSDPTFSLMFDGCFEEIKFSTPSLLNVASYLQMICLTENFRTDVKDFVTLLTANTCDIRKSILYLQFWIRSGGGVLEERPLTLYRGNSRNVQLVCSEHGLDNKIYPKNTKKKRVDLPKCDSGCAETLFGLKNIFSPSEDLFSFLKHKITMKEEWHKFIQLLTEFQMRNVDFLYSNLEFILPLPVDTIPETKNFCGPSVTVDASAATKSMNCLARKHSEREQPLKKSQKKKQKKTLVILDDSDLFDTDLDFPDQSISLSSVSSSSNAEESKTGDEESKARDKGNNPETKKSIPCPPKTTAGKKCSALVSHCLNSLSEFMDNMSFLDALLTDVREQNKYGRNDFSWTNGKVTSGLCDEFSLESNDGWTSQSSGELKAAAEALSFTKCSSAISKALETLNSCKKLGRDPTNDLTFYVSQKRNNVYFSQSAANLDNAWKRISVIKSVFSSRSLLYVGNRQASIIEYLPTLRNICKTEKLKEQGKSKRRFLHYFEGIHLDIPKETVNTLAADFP
Source text: Cancer cells divide rapidly compared to normal cells in the body. During cell division, cancer cells need to duplicate their genome by DNA replication. The failure of genome duplication leads to cancer cells' death. Therefore, inhibitors of DNA replication could specifically kill cancer cells. Based on this concept, many chemotherapeutic agents were developed and have been used to treat cancer patients. However, there are a limited number of agents available in the clinical setting, and some of those that do exist have low efficacy and severe side effects. Therefore, if we can find the compounds that effectively block DNA replication either by directly damaging DNA or by inhibiting other cellular mechanisms, the options for cancer treatment will be broadened. With this in mind, we developed a quantitative high-throughput ELG1-luciferase reporter gene assay. Small molecules that specifically block ELG1 function in response to DNA damage can be identified by monitoring the suppression of luciferase activity. Since ELG1 defines a pathway for repairing DNA damage, agents blocking ELG1 function can be used to sensitize cancer cells to chemotherapeutic agents whose mechanism of action involves the induction of DNA damage.
NIH Molecular Libraries Probe Production Network [MLPCN]
NIH Chemical Genomics Center [NCGC]
Assay Provider: Kyungjae Myung, NHGRI, NIH
For genotoxicity screening, 2,000 cells in 4 uL/well were dispensed into white, solid-bottom 1536-well plates using a solenoid-based dispenser. Following transfer of 1 uL 5-Fluorouridine and 23 nL compound or DMSO vehicle by a pin tool, the plates were incubated 16 hr at 37 °C and 5% CO2. 5 ul ONE-Glo (Promega) was then added to each plate and following a 30 min incubation at room temperature, luciferase activity was quantified on a ViewLux CCD-based plate reader.
% is scaled to controls: 0 for no effect and ±100 for the full control effect; potency is read from the fitted curve at half-maximal effect.

Structure (SMILES) | Potency | activity change, negative = inhibition [%]
Cc1ccc(C)c(S(=O)(=O)N2CCN(c3ncnc4sccc34)CC2)c1 | 4.99 µM (active) | 
Nc1nnc(SCC(=O)Nc2ccc3nc(SCC(=O)Nc4ccccc4)sc3c2)s1 | 0.888 µM (active) | 
Cc1ccc(Nc2nc(N3CCOCC3)nc(N3CCOCC3)n2)cc1Cl | 1.99 µM (active) | 
COc1ccccc1C(=O)Nc1ccc(C)c(S(=O)(=O)N2CCCCC2)c1 | 14.1 µM (active) | 
CC12CCC(C(=O)N3CCN(c4ncccn4)CC3)(c3nc4ccccc4nc31)C2(C)C (stereo unspecified) | 7.91 µM (active) | 
COc1ccc(-c2nn(-c3ccccc3)cc2/C=C\C(=O)N2CCOCC2)cc1[N+](=O)[O-] | 1.41 µM (active) | 
Cc1ccc(N(Cc2ccc(C(=O)Nc3ccccc3C(=O)NCc3ccco3)cc2)S(C)(=O)=O)cc1C | 6.28 µM (active) | 
COc1ccc(NC(C)=O)cc1NC(=O)CN1CCN(C2c3ccccc3-c3ccccc32)CC1 | 2.81 µM (active) | 
Cc1cc2oc(=O)cc(CN3CCN(S(=O)(=O)c4cccs4)CC3)c2cc1C(C)C | 3.53 µM (active) | 
COc1ccc(CSc2nc(N3CCOCC3)c3c(c2C#N)CC(C)(C)OC3)cc1 | 0.889 µM (active) | 
CN(CC1CCCO1)S(=O)(=O)c1ccc(C(=O)Nc2ccc(F)cc2)cc1 (stereo unspecified) | 9.96 µM (active) | 
CN(C)c1ccnc2sc3c(=O)n(Cc4ccccc4)cnc3c12 | 4.45 µM (active) | 
CCc1ccc(N(CC)c2ncnc3nc[nH]c23)cc1 | 4.99 µM (active) | 
COc1ccc(NC(=O)c2sc3nc(C)nc(N4CCN(c5ccccn5)CC4)c3c2C)c(OC)c1 | 3.97 µM (active) | 
Clc1ccc2nc(-c3ccccc3)nc(C(Cl)Cl)c2c1 | 3.53 µM (active) | 
CCOC(=O)c1cccc(NC(=O)C2CCN(c3ncnc4c3nc3n4CCCCC3)CC2)c1 | 3.97 µM (active) | 
CC(=O)c1c(C)n(-c2ccc(C)cc2)c2ccc(O)cc12 |  | -2.68
NC(=O)c1sc2nc3c(c(-c4ccccc4)c2c1N)CCC3 | 1.77 µM (active) | 
Cc1ccccc1NC(=O)CSc1nc2ccc(Nc3nc(N4CCOCC4)nc(N4CCOCC4)n3)cc2s1 | 3.15 µM (active) | 
CS(=O)(=O)c1ccc2nc(NC(=O)C3CCCCC3)sc2c1 | 6.28 µM (active) | 
OCCCNc1nccc(-c2cc(Nc3cccc(Cl)c3)ncn2)n1 | 0.792 µM (active) | 
